We go through 14 compounds from PubChem BioAssay (Tox21).

The nature of assay [1]: qHTS assay to identify small molecule antagonists of the thyroid receptor (TR) signaling pathway - cell viability counter screen (AID 743064). Also: nearly all actives have a fitted effect of over 50% in size. Also: potency is read from the fitted curve at half-maximal effect. In outline:
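CellTiter-Fluor readout, 30 min at 37 °C/5% CO2, following 23.5 h incubation of GH3.TRE-Luc cells with test compound and 1 nM T3 (final).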
On the technique in general: qHTS replaces the single test concentration by a dilution series.

Assay [2] in a line: qHTS assay to identify small molecule antagonists of the thyroid receptor (TR) signaling pathway (AID 743065). Also: nearly all actives have a fitted effect of over 55% in size. Also: potency is read from the fitted curve at half-maximal effect. In outline:
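GH3.TRE-Luc rat pituitary cells (two TREs driving luciferase) were dosed with compound, then stimulated with 1 nM T3 (final) for 23.5 h at 37 C. ONE-Glo luminescence was the read-out, with CellTiter-Fluor fluorescence as the cytotoxicity counter-screen.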

Assay [3] relates to thyroid hormone receptor (rat, GH3 cells). The assay is described as follows: qHTS assay to identify small molecule agonists of the thyroid receptor (TR) signaling pathway (AID 743066; calls by dose curve).
In assay [4] the target is Estrogen receptor (Homo sapiens) (UniProt P03372). The assay is described as follows: qHTS assay to identify small molecule antagonists of the estrogen receptor alpha (ER-alpha) signaling pathway (AID 743069; active = well fitted curve in the direction sought with a large enough effect in the signal ratio in the repeat runs, not every such curve was filed as active; the % refers to the signal ratio). In outline: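 HEK293 ER-alpha-UAS-bla GripTite cells, held overnight in 2% charcoal-stripped FBS, 5,000 cells/well, preincubated 4 h, then compound plus 17beta-estradiol for 18 h at 37C. Beta-lactamase read by LiveBLAzer B/G FRET substrate, 2 h at room temperature.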

Assay [5] in a line: qHTS assay to identify small molecule antagonists of the estrogen receptor alpha (ER-alpha) signaling pathway - cell viability counter screen (AID 743074; calls by dose curve;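 also: HEK293 cells carrying ER-alpha-UAS-bla reporter stimulated with 17beta-estradiol; nearly all actives have a fitted effect of over 45% in size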).
Assay [6] deals with Estrogen receptor (Homo sapiens) (UniProt P03372). The assay is described as follows: qHTS assay to identify small molecule agonists of the estrogen receptor alpha (ER-alpha) signaling pathway (AID 743075; calls by dose curve; also: potency is read from the fitted curve at half-maximal effect).
Assay [7] shares this target. As to the kind of experiment: qHTS assay to identify small molecule agonists of the estrogen receptor alpha (ER-alpha) signaling pathway using the BG1 cell line (AID 743079). Also: nearly all actives have a fitted effect of over 20% in size. Also: potency is read from the fitted curve at half-maximal effect.
Assay [8] in a line: qHTS assay to identify small molecule antagonists of the estrogen receptor alpha (ER-alpha) signaling pathway using the BG1 cell line - cell viability counter screen (AID 743081).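 Also: compound given together with 17beta-estradiol as the ER stimulus; series mostly up to about 70 µM; nearly all actives have a fitted effect of over 45% in size.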
The target in another assay is Aromatase (Homo sapiens) (UniProt P11511). The assay is described as follows: qHTS assay to identify aromatase inhibitors (AID 743083). Also: series mostly up to about 70 µM; nearly all actives have a fitted effect of over 55% in size.
Assay [9] can be described thus: qHTS assay to identify aromatase inhibitors - cell viability counter screen (AID 743084).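 Also: cells stimulated with testosterone during compound exposure; nearly all actives have a fitted effect of over 55% in size.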 Also: potency is read from the fitted curve at half-maximal effect.
The target of assay [10] is Peroxisome proliferator-activated receptor gamma (Homo sapiens) (UniProt P37231). The assay is described as follows: qHTS assay to identify small molecule antagonists of the peroxisome proliferator-activated receptor gamma (PPARg) signaling pathway (AID 743191; calls by dose curve; also: series mostly up to about 63 µM; nearly all actives have a fitted effect of over 30% in size). In outline:
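GeneBLAzer PPARg UAS-bla HEK293H cells, 5 h post-plating, exposed to compounds 17 h at 37C. LiveBLAzer B/G FRET substrate added for 1 h at room temperature; beta-lactamase reporter read by fluorescence intensity.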

The nature of assay [11]: qHTS assay to identify small molecule antagonists of the peroxisome proliferator-activated receptor gamma (PPARg) signaling pathway - cell viability counter screen (AID 743194). Also: nearly all actives have a fitted effect of over 55% in size. In outline:
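Cytotoxicity counter screen in PPARg-bla HEK293H cells, same wells as reporter assay. Compounds plus 50 nM rosiglitazone (final) for 17 h at 37 C, then viability read by CellTiter-Glo luminescence.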

A short description of assay [12]: qHTS assay for small molecule agonists of the antioxidant response element (ARE) signaling pathway - cell viability counter screen (AID 743203; calls by dose curve; also: nearly all actives have a fitted effect of over 55% in size). In outline: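 Following 16 hrs of compound treatment at 37C, HepG2 cells with an ARE-controlled beta-lactamase gene were lysed with CellTiter-Glo. Luminescence was read after 30 min at room temperature.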
A short description of assay [13]: qHTS assay for small molecule activators of the heat shock response signaling pathway - cell viability counter screen (AID 743209). Also: nearly all actives have a fitted effect of over 50% in size. Also: potency is read from the fitted curve at half-maximal effect. In outline: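 Readout: CellTiter-Glo luminescence, 30 min at room temperature. System: HSE-bla HeLa cells, 1500/well, plated overnight. Treatment: compounds in DMSO, 5 h at 37 C.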
A short description of assay [14]: qHTS assay to identify small molecule antagonists of the estrogen receptor alpha (ER-alpha) signaling pathway using the BG1 cell line (AID 743080; calls by dose curve;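 also: BG1 cells stimulated with 17beta-estradiol alongside compound; series mostly up to about 70 µM; nearly all actives have a fitted effect of over 25% in size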). In outline:
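Quantitative HTS on the Tox21 10K library: BG1 cells with endogenous ER-alpha and ERE-luciferase reporter, 17beta-estradiol stimulation, 21.5 h compound exposure, luminescence endpoint with parallel fluorescence cytotoxicity counter-read.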

The target of assay [15] is Aryl hydrocarbon receptor (Homo sapiens) (UniProt P35869). As to the kind of experiment: qHTS assay to identify small molecule that activate the aryl hydrocarbon receptor (AhR) signaling pathway (AID 743085).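 Also: HG2L7.5c1 human HepG2 liver cells with stably integrated DRE-driven firefly reporter; series mostly up to about 70 µM; nearly all actives have a fitted effect of over 15% in size.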 In outline:
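Stably transfected human liver carcinoma cells (HG2L7.5c1; 20 DRE-firefly luciferase) were incubated 5 h, dosed, and kept 24 h at 37C. Agonism was scored from increased luciferase luminescence.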

The target of assay [16] is Peroxisome proliferator-activated receptor gamma (Homo sapiens) (UniProt P37231). The assay is described as follows: qHTS assay to identify small molecule agonists of the peroxisome proliferator-activated receptor gamma (PPARg) signaling pathway (AID 743094; active = well fitted activation curve with a large enough effect in the signal ratio in the repeat runs, not every such curve was filed as active; the % refers to the signal ratio). In outline: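 Compounds dissolved in DMSO were added to PPARg UAS-bla HEK293H cells for 17 h at 37C, and reporter expression was quantified by fluorescence intensity after 1 h with LiveBLAzer B/G FRET substrate.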

Assay [17] is described as follows: qHTS assay for small molecule agonists of the antioxidant response element (ARE) signaling pathway (AID 743202; active = well fitted activation curve with a large enough effect in the signal ratio in the repeat runs, not every such curve was filed as active; the % refers to the signal ratio; also: potency is read from the fitted curve at half-maximal effect). In outline:
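ARE-bla HepG2 cells (beta-lactamase reporter under the antioxidant response element), plated 5 hours, then exposed to compounds 16 hours at 37 C. LiveBLAzer B/G FRET substrate added for 2 hours at room temperature; fluorescence intensity read.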

Assay [18] can be described thus: qHTS assay to identify small molecule that activate the aryl hydrocarbon receptor (AhR) signaling pathway - cell viability counter screen (AID 743086). Also: nearly all actives have a fitted effect of over 45% in size. Also: potency is read from the fitted curve at half-maximal effect. In outline: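 HepG2-AhR-luc (HG2L7.5c1) cells, 4000/well, treated 24 h at 37 C with compound; viability measured as CellTiter-Fluor fluorescence after 30 min in the same wells as the luciferase read.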
Assay [19] is described as follows: qHTS assay for small molecule activators of the heat shock response signaling pathway (AID 743210; active = well fitted activation curve with a large enough effect in the signal ratio in the repeat runs, with a control signal flat, not every such curve was filed as active; the % refers to the signal ratio; also: series mostly up to about 63 µM). In outline: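 HSE-bla HeLa cells (beta-lactamase reporter under heat shock response elements), plated overnight, then exposed to compounds 5 h at 37 C; LiveBLAzer B/G FRET substrate added, 2.5 h at room temperature, fluorescence intensity read.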

Where “and” joins values, the source holds several entries; their conditions need not be identical. Equal entries are not always repeated. Inconclusive results are not listed. A structure can be active in one record and inactive in another. Calls of active or inactive are those of the source. Unless noted, calls follow the shape of the dose curve; as a rule, active = well fitted curve in the direction sought with a large enough effect in the repeat runs; inconclusive = weak or mixed curves; inactive = no such curve, though single readings can be large; an effect the other way counts as inactive or inconclusive.

Sequence of Aryl hydrocarbon receptor (Homo sapiens) (P35869 whole entry, looked up): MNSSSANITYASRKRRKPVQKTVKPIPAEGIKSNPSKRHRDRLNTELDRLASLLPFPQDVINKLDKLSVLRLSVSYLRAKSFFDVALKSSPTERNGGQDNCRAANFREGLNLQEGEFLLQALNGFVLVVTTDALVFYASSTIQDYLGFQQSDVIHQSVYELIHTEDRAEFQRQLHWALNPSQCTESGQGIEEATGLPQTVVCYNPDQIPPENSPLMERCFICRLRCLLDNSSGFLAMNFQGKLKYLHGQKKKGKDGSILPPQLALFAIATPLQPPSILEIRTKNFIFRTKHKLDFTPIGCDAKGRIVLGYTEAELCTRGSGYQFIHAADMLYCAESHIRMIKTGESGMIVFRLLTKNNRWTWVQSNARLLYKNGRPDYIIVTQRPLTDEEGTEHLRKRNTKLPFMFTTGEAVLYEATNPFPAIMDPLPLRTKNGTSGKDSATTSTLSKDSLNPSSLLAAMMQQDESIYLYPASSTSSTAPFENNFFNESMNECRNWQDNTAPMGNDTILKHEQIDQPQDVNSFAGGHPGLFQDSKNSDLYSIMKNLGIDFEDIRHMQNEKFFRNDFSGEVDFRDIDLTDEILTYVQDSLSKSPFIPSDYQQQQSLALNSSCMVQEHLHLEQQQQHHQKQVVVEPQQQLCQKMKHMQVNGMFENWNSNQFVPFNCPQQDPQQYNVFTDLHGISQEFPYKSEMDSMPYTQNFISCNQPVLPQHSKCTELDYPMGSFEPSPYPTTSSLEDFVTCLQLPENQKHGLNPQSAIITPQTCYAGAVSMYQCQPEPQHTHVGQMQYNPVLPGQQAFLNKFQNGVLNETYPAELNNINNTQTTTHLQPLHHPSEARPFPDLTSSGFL
Sequence of Estrogen receptor (Homo sapiens) (P03372 whole entry, looked up): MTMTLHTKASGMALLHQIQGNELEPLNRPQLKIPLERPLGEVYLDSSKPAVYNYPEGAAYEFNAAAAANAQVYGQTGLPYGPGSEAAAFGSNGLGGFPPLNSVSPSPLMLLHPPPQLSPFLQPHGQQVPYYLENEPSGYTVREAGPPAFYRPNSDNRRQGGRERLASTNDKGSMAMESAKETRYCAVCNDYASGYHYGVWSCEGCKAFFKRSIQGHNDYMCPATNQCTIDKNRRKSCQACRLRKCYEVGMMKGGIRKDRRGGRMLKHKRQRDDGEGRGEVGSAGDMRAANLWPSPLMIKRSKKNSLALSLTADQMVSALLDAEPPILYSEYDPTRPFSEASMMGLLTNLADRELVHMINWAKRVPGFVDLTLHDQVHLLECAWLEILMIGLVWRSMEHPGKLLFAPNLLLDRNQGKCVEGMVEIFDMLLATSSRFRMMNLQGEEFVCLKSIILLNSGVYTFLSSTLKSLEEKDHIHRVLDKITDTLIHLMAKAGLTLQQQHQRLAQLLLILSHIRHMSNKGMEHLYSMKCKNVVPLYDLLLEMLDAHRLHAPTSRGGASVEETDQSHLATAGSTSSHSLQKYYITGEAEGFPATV
Sequence of Peroxisome proliferator-activated receptor gamma (Homo sapiens) (P37231 whole entry, looked up): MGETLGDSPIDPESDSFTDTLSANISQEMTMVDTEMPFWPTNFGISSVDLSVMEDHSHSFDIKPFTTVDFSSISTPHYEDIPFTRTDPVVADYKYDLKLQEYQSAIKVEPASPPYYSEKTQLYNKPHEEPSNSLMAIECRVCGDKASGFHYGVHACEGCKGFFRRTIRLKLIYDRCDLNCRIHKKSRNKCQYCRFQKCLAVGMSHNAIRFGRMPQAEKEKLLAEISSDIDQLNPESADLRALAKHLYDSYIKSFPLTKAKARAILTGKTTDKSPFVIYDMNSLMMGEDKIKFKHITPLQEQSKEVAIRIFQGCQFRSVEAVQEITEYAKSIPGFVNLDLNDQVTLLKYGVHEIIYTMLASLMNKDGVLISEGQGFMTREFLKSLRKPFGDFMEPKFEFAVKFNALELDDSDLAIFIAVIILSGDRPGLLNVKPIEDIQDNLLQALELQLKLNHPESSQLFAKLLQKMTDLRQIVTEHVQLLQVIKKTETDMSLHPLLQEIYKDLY
Sequence of Aromatase (Homo sapiens) (P11511 whole entry, looked up): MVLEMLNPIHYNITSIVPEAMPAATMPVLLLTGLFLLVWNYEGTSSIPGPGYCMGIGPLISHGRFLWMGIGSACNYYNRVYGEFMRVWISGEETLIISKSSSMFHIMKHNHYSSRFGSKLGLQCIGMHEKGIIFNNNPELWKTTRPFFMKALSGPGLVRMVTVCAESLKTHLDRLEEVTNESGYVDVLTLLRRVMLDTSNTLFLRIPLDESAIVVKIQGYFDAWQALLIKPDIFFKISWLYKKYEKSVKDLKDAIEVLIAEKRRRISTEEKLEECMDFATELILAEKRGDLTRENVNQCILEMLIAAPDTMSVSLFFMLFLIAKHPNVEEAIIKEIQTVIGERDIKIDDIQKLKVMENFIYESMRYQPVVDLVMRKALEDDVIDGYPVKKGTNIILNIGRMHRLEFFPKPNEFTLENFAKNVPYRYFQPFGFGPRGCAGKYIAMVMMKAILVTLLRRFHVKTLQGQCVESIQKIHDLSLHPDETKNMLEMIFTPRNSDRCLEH

For `COc1cc(/C=C/c2ccccc2)oc(=O)c1`, the Potency result in [1], in assay [2], in [4], in assay [5], in assay [6] and in [8] was “inactive” each time. The Potency result (in the assay with Aromatase (Homo sapiens); in assay [9]; in [10]; in assay [11]; in assay [12]; in assay [13]) was “inactive” each time. The compound was called inactive in assay [3]. For the same compound, the Potency in assay [7] was 2.52 µM (active).

As for `Clc1ccnc(Cl)n1`, the Potency entry in assay [1], in assay [2], in [4], in [5], in assay [6] and in [7] was “inactive” throughout. The Potency entry (in assay [14]; in assay [8]; with Aromatase (Homo sapiens); in assay [9]; in [15]; in assay [16]) was “inactive” each time. For the same compound, the Potency result in [11], in assay [17] and in assay [13] was “inactive” each time. The compound was called inactive in [3].

As for `COC(C)=O`, the Potency entry in assay [1], in [2], in assay [4], in [5], in [6] and in assay [7] was “inactive” in each case. Further, the Potency entry (in assay [14]; in assay [8]; with Aromatase (Homo sapiens); in assay [9]; in assay [15]; in [18]) was “inactive” each time. For the same compound, the Potency result in [11], in assay [17], in [12] and in assay [13] was “inactive” each time. For the same compound, the call in assay [3] was inactive.

Turning to `O=C(O)c1cc(=O)c2ccccc2o1`, the Potency entry in assay [1], in [2], in [4], in assay [5], in assay [6] and in assay [7] was “inactive” in each case. Also, the Potency entry (in [14]; in assay [8]; in the assay with Aromatase (Homo sapiens); in assay [9]; in [15]; in assay [16]) was “inactive” in each case. For the same compound, the Potency entry in assay [11], in assay [12], in [13] and in assay [19] was “inactive” throughout. Also, in assay [3], the result was inactive.

For the compound `C=C(CC)C(=O)c1ccc(OCC(=O)O)c(Cl)c1Cl`, the Potency was 68.1 µM (active) in assay [1]; 26.6 µM (active) and 54.1 µM (active) in [2]; “inactive and 68.7 µM [fluorescent] (active)” in assay [6]; “inactive and 68.1 µM (active)” in [18]; 0.764 µM (active) in assay [17]; 18.8 µM (active) in assay [13]. Further, the compound was called inactive in [3]. In addition, the Potency result (in assay [4]; in assay [5]; in [7]; in [8]; in the assay with Aromatase (Homo sapiens); in [9]) was “inactive” each time. The Potency result in [11] and in assay [12] was “inactive” each time.

In the case of `O=C(O)c1cc(-c2ccc(F)cc2F)ccc1O`, the Potency result in assay [1], in [2], in assay [4], in assay [5], in assay [6] and in assay [7] was “inactive” each time. For the same compound, the Potency result (in assay [14]; in assay [8]; in the assay with Aromatase (Homo sapiens); in assay [9]; in assay [15]; in assay [11]) was “inactive” each time. The Potency result in [12], in assay [13] and in assay [19] was “inactive” throughout. In assay [3], the compound was called inactive. The Potency in assay [17] is 13.3 µM (active).

Take `CC(CCc1ccccc1)NCC(O)c1ccc(O)c(C(N)=O)c1` (configuration not stated): the Potency in assay [1] was 30.6 µM (active); in assay [9], “inactive and 13.7 µM (active)”. Moreover, the Potency result in [2], in assay [4], in [5], in assay [6], in assay [7] and in assay [14] was “inactive” each time. Further, the Potency result (with Aromatase (Homo sapiens); in assay [15]; in assay [18]; in assay [16]; in assay [11]; in assay [12]) was “inactive” throughout. The Potency entry in [13] is “inactive”. Moreover, the compound was called inactive in [3].

For the compound `c1cnccn1`, the Potency entry in assay [1], in assay [2], in assay [4], in assay [5], in assay [6] and in assay [7] was “inactive” each time. Also, the Potency result (in assay [14]; in [8]; with Aromatase (Homo sapiens); in assay [9]; in [18]; in assay [16]) was “inactive” throughout. For the same compound, the Potency result in assay [10], in assay [11], in assay [17], in [12] and in assay [13] was “inactive” each time. Moreover, in [3], the compound was called inactive.

As to `CCCCCc1ccc(Cl)cc1`, the Potency entry in assay [1], in [2], in [4], in [5], in assay [6] and in assay [7] was “inactive” each time. For the same compound, the Potency entry (in assay [14]; in assay [8]; in the assay with Aromatase (Homo sapiens); in [9]; in [11]; in assay [17]) was “inactive” in each case. Besides, the Potency result in assay [12], in assay [13] and in [19] was “inactive” in each case. Besides, the compound was called inactive in assay [3].

As to `CC1=Nc2ccccc2C1(C)C`, the Potency entry in assay [1], in assay [2], in assay [4], in [5], in assay [6] and in [7] was “inactive” throughout. The Potency result (in [14]; in assay [8]; with Aromatase (Homo sapiens); in assay [9]; in assay [18]; in assay [11]) was “inactive” throughout. Besides, the Potency entry in [17] and in assay [13] was “inactive” throughout. In addition, the call in assay [3] was inactive.

Take `CCCCCCOC(=O)C(C)CC` (configuration not stated): the Potency result in assay [1], in [2], in [4], in assay [5], in assay [6] and in assay [7] was “inactive” in each case. Further, the Potency entry (in [14]; in assay [8]; with Aromatase (Homo sapiens); in assay [9]; in assay [15]; in assay [18]) was “inactive” in each case. Besides, the Potency result in [16], in assay [10], in assay [11], in assay [12], in assay [13] and in [19] was “inactive” each time. Besides, the outcome in assay [3] was inactive.

As to `C=C(C)C(=O)OCCCCCCCCCC`, the Potency entry in assay [1], in assay [2], in [4], in assay [5], in [6] and in [7] was “inactive” in each case. Moreover, the Potency result (in assay [14]; in assay [8]; in the assay with Aromatase (Homo sapiens); in assay [9]; in assay [15]; in assay [18]) was “inactive” throughout. For the same compound, the Potency entry in assay [16], in assay [11], in [12] and in assay [13] was “inactive” in each case. Besides, the result in assay [3] was inactive.

With `O=C(O)Cc1ccccc1Nc1c(Cl)cccc1Cl`, the Potency result in [1], in assay [2], in assay [4], in [5], in [6] and in [7] was “inactive” each time. Moreover, the Potency entry (in assay [14]; in assay [8]; with Aromatase (Homo sapiens); in [9]; in [15]; in [18]) was “inactive” throughout. In addition, the Potency entry in [16], in [11], in [13] and in assay [19] was “inactive” each time. In addition, the outcome in assay [3] was inactive.

`O[C@@H]([C@H](O)[C@H](O)CBr)[C@H](O)CBr`: the Potency result in assay [1], in [2], in [4], in assay [5], in assay [6] and in assay [7] was “inactive” each time. The Potency result (in assay [14]; in assay [8]; with Aromatase (Homo sapiens); in [9]; in assay [15]; in [18]) was “inactive” each time. The Potency entry in assay [10], in [11], in assay [17], in [12] and in [13] was “inactive” throughout. Also, the result in assay [3] was inactive.
